# Measurements taken from ChEMBL document CHEMBL2218924, “A broad activity screen in support of a chemogenomic map for kinase signalling research and drug discovery” (Biochem J, 2013).
# Legend:
# [1] = molecular target: Ephrin type-A receptor 7 (Homo sapiens) (UniProt Q15375); conditions: at 1 µM
# [2] = molecular target: Ephrin type-A receptor 7 (Homo sapiens) (UniProt Q15375); conditions: at 10 µM
# [3] = molecular target: T1, Ephrin type-B receptor 1 (Homo sapiens) (UniProt P54762); conditions: at 1 µM
# T1 sequence (whole entry): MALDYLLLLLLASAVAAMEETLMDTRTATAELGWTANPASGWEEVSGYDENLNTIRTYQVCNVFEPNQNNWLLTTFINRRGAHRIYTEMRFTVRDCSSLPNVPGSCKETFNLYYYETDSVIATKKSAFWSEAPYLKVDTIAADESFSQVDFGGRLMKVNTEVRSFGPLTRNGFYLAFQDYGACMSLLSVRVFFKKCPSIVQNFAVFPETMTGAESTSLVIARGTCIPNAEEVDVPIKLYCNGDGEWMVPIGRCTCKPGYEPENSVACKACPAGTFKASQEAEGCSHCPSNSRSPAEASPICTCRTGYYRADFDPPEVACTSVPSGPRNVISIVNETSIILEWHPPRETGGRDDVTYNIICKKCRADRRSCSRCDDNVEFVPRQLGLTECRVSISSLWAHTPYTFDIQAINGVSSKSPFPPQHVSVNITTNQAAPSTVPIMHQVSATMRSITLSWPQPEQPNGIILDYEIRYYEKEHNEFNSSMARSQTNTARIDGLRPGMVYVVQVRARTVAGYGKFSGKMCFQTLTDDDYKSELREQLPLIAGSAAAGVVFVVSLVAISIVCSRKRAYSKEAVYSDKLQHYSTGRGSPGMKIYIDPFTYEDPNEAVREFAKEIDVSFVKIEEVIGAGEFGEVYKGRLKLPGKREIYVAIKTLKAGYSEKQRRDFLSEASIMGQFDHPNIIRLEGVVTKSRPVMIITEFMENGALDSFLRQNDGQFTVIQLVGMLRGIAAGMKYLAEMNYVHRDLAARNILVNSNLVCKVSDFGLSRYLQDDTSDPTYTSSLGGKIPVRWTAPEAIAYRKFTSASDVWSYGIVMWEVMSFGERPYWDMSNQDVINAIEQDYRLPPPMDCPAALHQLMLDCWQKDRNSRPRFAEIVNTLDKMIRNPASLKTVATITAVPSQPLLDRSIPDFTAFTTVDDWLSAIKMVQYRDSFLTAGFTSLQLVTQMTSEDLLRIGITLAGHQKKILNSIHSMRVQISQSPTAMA
# [4] = molecular target: T1, Ephrin type-B receptor 1 (Homo sapiens); conditions: at 10 µM
# [5] = molecular target: T2, Ephrin type-B receptor 4 (Homo sapiens) (UniProt P54760); conditions: at 10 µM
# T2 sequence (whole entry): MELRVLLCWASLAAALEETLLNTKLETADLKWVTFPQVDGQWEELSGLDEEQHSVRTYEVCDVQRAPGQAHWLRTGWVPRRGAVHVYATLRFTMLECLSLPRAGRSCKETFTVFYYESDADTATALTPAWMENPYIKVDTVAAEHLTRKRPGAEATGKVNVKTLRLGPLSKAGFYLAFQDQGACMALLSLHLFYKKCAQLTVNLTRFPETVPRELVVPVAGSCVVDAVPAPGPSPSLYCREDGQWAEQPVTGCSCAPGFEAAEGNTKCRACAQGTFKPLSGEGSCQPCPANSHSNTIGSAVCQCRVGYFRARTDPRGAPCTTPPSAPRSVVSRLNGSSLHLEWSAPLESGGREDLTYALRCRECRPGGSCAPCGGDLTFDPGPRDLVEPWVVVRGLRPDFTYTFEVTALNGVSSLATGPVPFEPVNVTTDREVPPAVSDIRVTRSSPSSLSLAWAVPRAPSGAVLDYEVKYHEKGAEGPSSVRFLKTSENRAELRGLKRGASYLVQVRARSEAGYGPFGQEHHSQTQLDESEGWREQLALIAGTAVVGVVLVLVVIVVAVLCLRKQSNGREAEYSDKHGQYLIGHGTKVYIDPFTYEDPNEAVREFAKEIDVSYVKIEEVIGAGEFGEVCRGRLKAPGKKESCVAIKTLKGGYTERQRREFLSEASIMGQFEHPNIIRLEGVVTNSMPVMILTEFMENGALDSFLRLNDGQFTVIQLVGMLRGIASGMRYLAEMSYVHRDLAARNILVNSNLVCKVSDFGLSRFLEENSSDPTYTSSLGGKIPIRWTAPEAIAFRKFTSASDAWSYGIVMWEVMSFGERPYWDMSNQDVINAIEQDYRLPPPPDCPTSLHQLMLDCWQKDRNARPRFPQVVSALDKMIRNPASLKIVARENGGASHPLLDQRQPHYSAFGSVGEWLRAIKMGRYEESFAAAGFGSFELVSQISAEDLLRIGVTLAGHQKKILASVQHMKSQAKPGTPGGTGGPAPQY
# [6] = molecular target: Receptor tyrosine-protein kinase erbB-4 (Homo sapiens) (UniProt Q15303); conditions: at 10 µM
# Sequence of Receptor tyrosine-protein kinase erbB-4 (Homo sapiens) (Q15303 whole entry): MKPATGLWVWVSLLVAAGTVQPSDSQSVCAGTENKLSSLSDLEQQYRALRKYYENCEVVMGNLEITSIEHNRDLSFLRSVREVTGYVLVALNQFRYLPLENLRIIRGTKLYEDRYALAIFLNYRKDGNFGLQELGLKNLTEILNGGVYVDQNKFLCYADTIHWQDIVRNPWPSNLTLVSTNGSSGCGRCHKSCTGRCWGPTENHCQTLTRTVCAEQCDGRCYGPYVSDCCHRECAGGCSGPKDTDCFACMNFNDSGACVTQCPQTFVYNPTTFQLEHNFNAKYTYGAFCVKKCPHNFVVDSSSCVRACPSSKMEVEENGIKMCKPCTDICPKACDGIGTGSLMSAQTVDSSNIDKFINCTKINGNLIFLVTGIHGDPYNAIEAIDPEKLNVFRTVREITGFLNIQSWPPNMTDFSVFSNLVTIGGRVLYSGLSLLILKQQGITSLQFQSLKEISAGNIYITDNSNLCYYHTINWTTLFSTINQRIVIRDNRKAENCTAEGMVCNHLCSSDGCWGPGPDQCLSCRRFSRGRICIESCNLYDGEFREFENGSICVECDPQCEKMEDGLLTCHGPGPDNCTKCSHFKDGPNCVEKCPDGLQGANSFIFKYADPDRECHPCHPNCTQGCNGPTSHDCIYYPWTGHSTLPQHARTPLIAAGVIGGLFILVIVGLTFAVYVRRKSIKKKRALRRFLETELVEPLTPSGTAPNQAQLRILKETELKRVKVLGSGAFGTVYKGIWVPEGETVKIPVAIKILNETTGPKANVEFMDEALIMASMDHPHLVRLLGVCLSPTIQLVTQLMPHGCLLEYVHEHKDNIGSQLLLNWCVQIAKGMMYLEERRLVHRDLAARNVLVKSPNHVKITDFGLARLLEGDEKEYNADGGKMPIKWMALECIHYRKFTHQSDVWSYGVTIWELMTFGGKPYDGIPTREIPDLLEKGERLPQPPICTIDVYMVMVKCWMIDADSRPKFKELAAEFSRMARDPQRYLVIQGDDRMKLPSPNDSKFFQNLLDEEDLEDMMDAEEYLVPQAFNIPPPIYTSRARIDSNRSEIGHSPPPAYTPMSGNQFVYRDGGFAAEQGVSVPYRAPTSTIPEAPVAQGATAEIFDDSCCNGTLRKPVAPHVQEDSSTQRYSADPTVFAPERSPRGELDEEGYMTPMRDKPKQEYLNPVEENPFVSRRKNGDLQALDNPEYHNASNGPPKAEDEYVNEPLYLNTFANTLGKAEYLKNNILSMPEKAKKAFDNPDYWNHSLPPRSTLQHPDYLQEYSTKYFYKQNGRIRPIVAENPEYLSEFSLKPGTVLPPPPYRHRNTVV
# [7] = molecular target: Focal adhesion kinase 1 (Homo sapiens) (UniProt Q05397); conditions: at 1 µM
# Sequence of Focal adhesion kinase 1 (Homo sapiens) (Q05397 2-1052 limits assumed): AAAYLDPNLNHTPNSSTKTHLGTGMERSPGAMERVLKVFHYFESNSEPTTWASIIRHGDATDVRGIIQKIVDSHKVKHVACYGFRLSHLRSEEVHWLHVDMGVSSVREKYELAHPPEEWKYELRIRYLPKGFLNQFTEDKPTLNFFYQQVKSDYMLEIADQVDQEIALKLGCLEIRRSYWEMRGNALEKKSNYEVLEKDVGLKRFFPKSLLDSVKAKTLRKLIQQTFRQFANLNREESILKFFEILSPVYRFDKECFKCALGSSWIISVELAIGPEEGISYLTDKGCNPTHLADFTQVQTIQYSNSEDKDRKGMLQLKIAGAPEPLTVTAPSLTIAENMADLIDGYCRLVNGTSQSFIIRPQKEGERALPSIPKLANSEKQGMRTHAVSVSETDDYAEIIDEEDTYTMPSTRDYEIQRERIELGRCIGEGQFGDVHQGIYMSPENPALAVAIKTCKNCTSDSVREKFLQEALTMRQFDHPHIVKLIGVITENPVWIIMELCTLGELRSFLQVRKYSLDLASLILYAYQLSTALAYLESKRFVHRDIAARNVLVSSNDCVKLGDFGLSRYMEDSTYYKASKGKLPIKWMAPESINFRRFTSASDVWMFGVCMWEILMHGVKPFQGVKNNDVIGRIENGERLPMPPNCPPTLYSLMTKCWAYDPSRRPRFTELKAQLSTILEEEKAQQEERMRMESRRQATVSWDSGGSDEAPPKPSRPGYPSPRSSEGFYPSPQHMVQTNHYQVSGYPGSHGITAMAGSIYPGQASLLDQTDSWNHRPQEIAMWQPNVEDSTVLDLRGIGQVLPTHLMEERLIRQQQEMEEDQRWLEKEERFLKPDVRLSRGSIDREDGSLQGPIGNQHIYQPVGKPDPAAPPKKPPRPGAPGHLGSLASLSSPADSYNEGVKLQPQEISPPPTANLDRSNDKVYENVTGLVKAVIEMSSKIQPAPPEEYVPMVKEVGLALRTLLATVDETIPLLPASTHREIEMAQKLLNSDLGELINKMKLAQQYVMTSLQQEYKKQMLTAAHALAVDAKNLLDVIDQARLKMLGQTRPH
# [8] = molecular target: Receptor tyrosine-protein kinase erbB-4 (Homo sapiens) (UniProt Q15303); conditions: at 1 µM
# [9] = molecular target: T3, Ephrin type-A receptor 3 (Homo sapiens) (UniProt P29320); conditions: at 10 µM
# T3 sequence (whole entry): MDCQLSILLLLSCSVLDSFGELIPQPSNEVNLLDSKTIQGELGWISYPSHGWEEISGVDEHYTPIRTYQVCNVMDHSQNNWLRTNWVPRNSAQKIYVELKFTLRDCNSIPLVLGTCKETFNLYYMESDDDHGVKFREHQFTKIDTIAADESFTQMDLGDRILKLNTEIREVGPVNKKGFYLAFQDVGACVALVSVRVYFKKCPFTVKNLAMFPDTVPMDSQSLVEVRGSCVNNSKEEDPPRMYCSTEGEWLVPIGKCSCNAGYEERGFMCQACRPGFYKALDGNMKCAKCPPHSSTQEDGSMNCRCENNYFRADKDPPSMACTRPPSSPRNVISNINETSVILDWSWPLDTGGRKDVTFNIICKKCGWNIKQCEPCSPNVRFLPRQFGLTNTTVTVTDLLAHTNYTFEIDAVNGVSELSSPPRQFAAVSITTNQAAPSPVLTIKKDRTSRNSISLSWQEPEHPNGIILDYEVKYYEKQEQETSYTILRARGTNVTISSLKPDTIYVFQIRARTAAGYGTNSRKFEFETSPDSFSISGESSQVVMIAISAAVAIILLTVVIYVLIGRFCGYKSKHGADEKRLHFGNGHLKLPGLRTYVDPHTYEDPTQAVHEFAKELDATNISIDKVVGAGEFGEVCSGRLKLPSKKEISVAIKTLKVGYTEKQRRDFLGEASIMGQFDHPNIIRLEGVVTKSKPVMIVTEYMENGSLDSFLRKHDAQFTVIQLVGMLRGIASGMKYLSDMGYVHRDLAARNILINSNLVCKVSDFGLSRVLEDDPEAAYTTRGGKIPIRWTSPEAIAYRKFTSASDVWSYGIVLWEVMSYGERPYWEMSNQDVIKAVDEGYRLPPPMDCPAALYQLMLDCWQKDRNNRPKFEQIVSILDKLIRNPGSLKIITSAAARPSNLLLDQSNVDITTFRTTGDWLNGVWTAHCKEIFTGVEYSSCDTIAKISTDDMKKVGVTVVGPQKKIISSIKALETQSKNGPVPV
# [10] = molecular target: Ephrin type-A receptor 4 (Homo sapiens) (UniProt P54764); conditions: at 1 µM
# Sequence of Ephrin type-A receptor 4 (Homo sapiens) (P54764 whole entry): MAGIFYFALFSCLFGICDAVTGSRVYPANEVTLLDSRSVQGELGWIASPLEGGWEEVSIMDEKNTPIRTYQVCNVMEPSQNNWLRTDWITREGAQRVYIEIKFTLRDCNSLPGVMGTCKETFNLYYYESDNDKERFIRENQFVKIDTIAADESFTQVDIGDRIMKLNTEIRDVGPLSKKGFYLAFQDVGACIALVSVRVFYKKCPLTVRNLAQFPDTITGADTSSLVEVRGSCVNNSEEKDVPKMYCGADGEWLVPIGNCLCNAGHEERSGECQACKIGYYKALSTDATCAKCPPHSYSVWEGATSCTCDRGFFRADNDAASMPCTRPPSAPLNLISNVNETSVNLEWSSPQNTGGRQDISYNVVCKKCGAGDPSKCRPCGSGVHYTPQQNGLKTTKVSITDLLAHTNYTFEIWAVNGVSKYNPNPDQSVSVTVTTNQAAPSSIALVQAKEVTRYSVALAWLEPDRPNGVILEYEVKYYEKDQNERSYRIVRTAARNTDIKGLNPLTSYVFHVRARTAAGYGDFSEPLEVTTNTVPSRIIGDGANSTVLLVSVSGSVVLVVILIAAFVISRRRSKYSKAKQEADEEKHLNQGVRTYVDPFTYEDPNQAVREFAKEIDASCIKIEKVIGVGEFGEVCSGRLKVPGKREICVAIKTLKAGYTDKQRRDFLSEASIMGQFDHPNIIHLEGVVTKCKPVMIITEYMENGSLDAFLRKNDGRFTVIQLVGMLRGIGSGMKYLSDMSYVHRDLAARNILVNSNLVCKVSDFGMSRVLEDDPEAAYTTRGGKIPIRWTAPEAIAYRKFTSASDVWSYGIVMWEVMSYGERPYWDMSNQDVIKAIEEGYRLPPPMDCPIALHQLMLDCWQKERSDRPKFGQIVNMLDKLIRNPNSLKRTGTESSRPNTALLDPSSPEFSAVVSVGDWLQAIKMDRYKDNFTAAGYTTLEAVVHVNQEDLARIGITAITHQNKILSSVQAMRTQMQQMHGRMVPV
# [11] = molecular target: Ephrin type-A receptor 4 (Homo sapiens) (UniProt P54764); conditions: at 10 µM
# [12] = molecular target: T4, Ephrin type-B receptor 2 (Homo sapiens) (UniProt P29323); conditions: at 1 µM
# T4 sequence (whole entry): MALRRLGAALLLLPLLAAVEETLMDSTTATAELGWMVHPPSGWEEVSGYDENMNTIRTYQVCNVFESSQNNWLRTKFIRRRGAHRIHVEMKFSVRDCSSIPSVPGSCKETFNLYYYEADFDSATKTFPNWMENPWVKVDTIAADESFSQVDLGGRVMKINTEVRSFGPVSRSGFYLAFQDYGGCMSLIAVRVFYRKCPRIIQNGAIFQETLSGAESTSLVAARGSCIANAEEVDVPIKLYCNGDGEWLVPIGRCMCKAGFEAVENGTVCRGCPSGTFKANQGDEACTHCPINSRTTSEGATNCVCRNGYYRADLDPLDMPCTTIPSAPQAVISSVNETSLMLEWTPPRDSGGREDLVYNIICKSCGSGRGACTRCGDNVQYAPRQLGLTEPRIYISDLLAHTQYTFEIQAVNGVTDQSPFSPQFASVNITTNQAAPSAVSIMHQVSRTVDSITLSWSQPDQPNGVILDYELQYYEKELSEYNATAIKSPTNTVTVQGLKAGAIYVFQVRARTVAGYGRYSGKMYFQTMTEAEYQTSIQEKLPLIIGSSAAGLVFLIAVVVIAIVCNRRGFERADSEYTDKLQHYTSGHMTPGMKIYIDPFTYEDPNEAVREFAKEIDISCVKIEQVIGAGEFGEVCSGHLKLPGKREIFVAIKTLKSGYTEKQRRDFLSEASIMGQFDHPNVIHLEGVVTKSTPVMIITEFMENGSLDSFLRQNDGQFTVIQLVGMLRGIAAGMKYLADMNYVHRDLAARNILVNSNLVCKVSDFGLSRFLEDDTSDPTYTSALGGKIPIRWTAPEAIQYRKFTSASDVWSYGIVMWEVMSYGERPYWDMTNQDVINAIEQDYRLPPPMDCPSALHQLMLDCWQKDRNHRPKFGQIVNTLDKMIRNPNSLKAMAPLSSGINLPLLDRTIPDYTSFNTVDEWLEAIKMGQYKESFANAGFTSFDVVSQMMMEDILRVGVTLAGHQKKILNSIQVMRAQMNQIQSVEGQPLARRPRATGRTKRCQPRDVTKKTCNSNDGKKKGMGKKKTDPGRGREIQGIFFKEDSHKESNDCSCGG
# [13] = molecular target: T4, Ephrin type-B receptor 2 (Homo sapiens); conditions: at 10 µM
# [14] = molecular target: T5, Ephrin type-B receptor 3 (Homo sapiens) (UniProt P54753); conditions: at 1 µM
# T5 sequence (whole entry): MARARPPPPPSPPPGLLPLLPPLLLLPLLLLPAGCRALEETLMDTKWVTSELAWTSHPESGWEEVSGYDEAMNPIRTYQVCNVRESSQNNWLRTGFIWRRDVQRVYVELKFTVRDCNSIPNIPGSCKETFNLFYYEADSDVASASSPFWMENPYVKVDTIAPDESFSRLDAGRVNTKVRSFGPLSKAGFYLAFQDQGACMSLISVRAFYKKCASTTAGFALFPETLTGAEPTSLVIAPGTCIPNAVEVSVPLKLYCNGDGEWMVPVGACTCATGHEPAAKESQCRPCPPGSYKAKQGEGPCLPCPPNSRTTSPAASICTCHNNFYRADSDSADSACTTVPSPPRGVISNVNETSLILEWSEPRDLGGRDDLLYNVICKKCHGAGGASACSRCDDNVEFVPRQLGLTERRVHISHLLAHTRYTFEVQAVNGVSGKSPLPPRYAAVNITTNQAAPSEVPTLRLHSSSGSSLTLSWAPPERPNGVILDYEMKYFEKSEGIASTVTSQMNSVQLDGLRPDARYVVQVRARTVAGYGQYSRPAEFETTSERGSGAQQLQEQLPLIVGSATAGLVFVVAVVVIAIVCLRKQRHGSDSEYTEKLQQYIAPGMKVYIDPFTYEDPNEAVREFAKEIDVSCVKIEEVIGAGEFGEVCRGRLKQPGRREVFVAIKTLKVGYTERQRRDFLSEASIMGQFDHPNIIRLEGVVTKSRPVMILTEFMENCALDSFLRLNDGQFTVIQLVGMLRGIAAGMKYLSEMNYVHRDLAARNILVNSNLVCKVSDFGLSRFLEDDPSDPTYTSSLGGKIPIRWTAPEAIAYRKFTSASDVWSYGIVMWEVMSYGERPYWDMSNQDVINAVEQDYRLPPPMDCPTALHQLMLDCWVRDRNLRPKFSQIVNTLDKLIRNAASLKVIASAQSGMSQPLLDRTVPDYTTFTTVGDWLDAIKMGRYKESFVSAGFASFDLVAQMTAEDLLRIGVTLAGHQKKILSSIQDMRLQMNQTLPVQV
# [15] = molecular target: T5, Ephrin type-B receptor 3 (Homo sapiens); conditions: at 10 µM
# Sequence of Ephrin type-A receptor 7 (Homo sapiens) (Q15375 28-998 limits assumed): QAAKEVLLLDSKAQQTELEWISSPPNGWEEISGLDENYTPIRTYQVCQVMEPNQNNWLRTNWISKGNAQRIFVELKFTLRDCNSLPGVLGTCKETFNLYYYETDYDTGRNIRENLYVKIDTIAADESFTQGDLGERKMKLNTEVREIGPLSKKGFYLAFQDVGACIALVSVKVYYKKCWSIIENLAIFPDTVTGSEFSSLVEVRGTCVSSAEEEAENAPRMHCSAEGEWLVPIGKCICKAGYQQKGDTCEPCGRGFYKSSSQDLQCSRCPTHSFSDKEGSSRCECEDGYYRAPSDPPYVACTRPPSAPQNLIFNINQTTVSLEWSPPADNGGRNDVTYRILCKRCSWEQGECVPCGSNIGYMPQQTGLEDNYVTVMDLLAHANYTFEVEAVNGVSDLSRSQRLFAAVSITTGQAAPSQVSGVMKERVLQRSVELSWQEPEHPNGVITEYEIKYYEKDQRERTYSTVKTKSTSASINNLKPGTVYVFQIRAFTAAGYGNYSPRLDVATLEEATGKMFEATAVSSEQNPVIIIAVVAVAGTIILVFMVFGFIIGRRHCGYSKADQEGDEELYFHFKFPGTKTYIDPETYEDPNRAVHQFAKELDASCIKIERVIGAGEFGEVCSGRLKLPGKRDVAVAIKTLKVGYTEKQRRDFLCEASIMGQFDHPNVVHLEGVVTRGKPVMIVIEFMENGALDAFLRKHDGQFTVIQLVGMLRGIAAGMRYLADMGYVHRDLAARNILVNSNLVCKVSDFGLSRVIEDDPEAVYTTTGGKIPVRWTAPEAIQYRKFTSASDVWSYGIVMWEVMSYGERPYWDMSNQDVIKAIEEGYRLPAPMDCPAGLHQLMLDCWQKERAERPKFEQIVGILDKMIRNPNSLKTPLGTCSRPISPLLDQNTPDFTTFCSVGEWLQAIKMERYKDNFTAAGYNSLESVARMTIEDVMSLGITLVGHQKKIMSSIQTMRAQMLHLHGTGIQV
compound,measurement,setting,value
O=C1NC(=O)C(c2c[nH]c3ccccc23)=C1c1c[nH]c2ccccc12,residual activity,[1],99%
same,residual activity,[2],67%
same,residual activity,[3],83%
same,residual activity,[4],39%
same,residual activity,[5],82%
same,residual activity,[6],73%
same,residual activity,[7],122%
CCN1/C(=C/C(C)=O)Sc2ccc(OC)cc21,residual activity,[8],75%
same,residual activity,[6],69%
O=c1cc(N2CCOCC2)oc2c(-c3ccccc3)cccc12,residual activity,[9],77%
same,residual activity,[2],79%
same,residual activity,[8],79%
same,residual activity,[6],65%
NC(=O)c1cccc(-c2cc(Nc3ccc(OC(F)(F)F)cc3)ncn2)c1,residual activity,[7],147%
CC(C)N(CCC(=O)c1ccc2ccccc2c1)Cc1ccccc1,residual activity,[9],85%
same,residual activity,[6],78%
O=C1Cc2c([nH]c3ccc([N+](=O)[O-])cc23)-c2ccccc2N1,residual activity,[10],105%
same,residual activity,[11],105%
same,residual activity,[4],81%
same,residual activity,[12],106%
same,residual activity,[13],107%
same,residual activity,[14],124% (inactive)
same,residual activity,[15],113%
